Test system: Vero E6 infected with SARS-CoV-2
Assay: inhibition of SARS-CoV-2 cytopathic effect; higher = more antiviral protection, active = above 15
Conditions: 1 nM; 48 h

| SMILES | inhibition of SARS-CoV-2 cytopathic effect |
| --- | --- |
| C[C@]12CC[C@@H]3c4ccc(O)cc4CC[C@H]3[C@@H]1CC[C@@H]2O [estradiol] | 1.43% (inactive) |
| Nc1nc2c(ncn2COCCO)c(=O)[nH]1 [acyclovir] | 12.6% (inactive) |
| N#Cc1ccccc1OCC(O)CNCCNC(=O)Nc1ccccc1 (stereo not drawn) | 0.6% (inactive) |
| O=C(Cc1cccc(OC(F)(F)F)c1)Nc1ccc(CCCCc2nnc(NC(=O)Cc3ccccn3)s2)nn1 | -1.49% (inactive) |
| CN1CCCN=C1/C=C/c1cccs1 [pyrantel-pamoate] | 1.74% (inactive) |

Same assay, conditions: 8.33 nM; 48 h

| SMILES | inhibition of SARS-CoV-2 cytopathic effect |
| --- | --- |
| CC(=O)OCC1=C(C(=O)O)N2C(=O)[C@@H](N)[C@H]2SC1 [7-aminocephalosporanic-acid] | -2.34% (inactive) |
| O[C@@H](CN1CCC(Cc2ccc(F)cc2)CC1)c1ccc(Cl)cc1 (racemic) [eliprodil] | 0.95% (inactive) |
| CCCCOc1ccc(C(=O)Nc2ccc(F)cc2F)cc1 | 2.63% (inactive) |
| CC(C)Nc1cccnc1N1CCN(C(=O)c2cc3cc(NS(C)(=O)=O)ccc3[nH]2)CC1 [delavirdine] | -0.85% (inactive) |
| COc1ccc2ccc(=O)oc2c1CC=C(C)C [osthol] | 6.22% (inactive) |
| CCN(CC)CCNC(=O)c1cc(Br)c(N)cc1OC [bromopride] | -1.83% (inactive) |
| O=C(O)c1c(Sc2ccccc2)c2cc(Cl)ccc2n1Cc1ccc(Cl)cc1 | -0.87% (inactive) |
| CC[C@@H](C)Nc1cc(C(=O)N[C@H]2C[C@H]3CC[C@@H](C2)N3c2ccc(C(=O)C3CC3)cn2)c(C)cc1C(N)=O | 1.25% (inactive) |

Source: the supplement of paper PMC13380429
